Measurements: PubChem BioAssay (EPA / NIEHS)
Calls of active or inactive are those of the source. Rule for the calls: active = hit-call score of the fitted dose curve at least 0.9, where 1 is the maximum; inactive = score below 0.9.

Tests used:
Details in all cases: mRNA level, 48 h; actives raise or lower the signal
[1] = read-out: Potassium channel subfamily K member 1 (KCNK1), KCNK1 (gene 3775); experiment: LTEA_HepaRG_KCNK1: Life Technologies and Expression Analysis (LTEA) Assay for Potassium channel subfamily K member 1 (KCNK1) using HepaRG (AID 2283511)
Summary of the method: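 Differentiated HepaRG cells, 48 h exposure in serum-free induction medium with 0.5% DMSO; 8 concentrations, half-log from 100 uM, duplicate. KCNK1 mRNA by qRT-PCR, normalized to ACTB, GAPDH, POLR2A; bidirectional fit vs DMSO.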

[2] = read-out: Keratin 19 (KRT19), KRT19 (gene 3880); experiment: LTEA_HepaRG_KRT19: Life Technologies and Expression Analysis (LTEA) Assay for Keratin 19 (KRT19) using HepaRG (AID 2283512)
Summary of the method: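 Differentiated human HepaRG cells, plated 48 h, were exposed in duplicate for 48 h in serum-free induction medium to eight half-log concentrations up to 100 uM in 0.5% DMSO. KRT19 mRNA was quantified by qRT-PCR, normalized to ACTB, GAPDH and POLR2A, and fitted bidirectionally versus DMSO.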

[3] = read-out: JUN Transcription Factor, JUN (gene 3725); experiment: LTEA_HepaRG_JUN: Life Technologies and Expression Analysis (LTEA) Assay for JUN Transcription Factor using HepaRG (AID 2283513)
Summary of the method: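 Cells plated 48 h, medium switched to serum-free induction medium, then dosed 48 h (100 uM top, half-log dilutions, 0.5% DMSO). RNA isolated; JUN measured by qRT-PCR against three housekeeping genes; gain or loss fitted relative to DMSO.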

[4] = read-out: Lipase C (LIPC), LIPC (gene 3990); experiment: LTEA_HepaRG_LIPC: Life Technologies and Expression Analysis (LTEA) Assay for Lipase C (LIPC) using HepaRG (AID 2283514)
Summary of the method: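 HepaRG cells, 48 h after plating, treated in duplicate for 48 h in serum-free induction medium over 8 half-log concentrations from 100 uM, 0.5% DMSO. LIPC mRNA by TaqMan qRT-PCR normalized to ACTB/GAPDH/POLR2A; bidirectional fit versus DMSO.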

[5] = read-out: Lipoprotein lipase (LPL), LPL (gene 4023); experiment: LTEA_HepaRG_LPL: Life Technologies and Expression Analysis (LTEA) Assay for Lipoprotein lipase (LPL) using HepaRG (AID 2283515)
Summary of the method: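 Differentiated HepaRG cells, plated 48 h, then exposed 48 h in serum-free induction medium to 8 concentrations (top 100 uM, half-log steps) in 0.5% DMSO, duplicate. LPL mRNA measured by qRT-PCR, normalized to ACTB, GAPDH and POLR2A.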

[6] = read-out: MicroRNA 122 (MIR122), gene 406906; experiment: LTEA_HepaRG_MIR122: Life Technologies and Expression Analysis (LTEA) Assay for MicroRNA 122 (MIR122) using HepaRG (AID 2283516); note: the transcript read is the microRNA miR-122
Summary of the method: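 HepaRG plated 48 h, switched to serum-free induction medium, then treated in duplicate for 48 h (100 uM top, half-log steps, 0.5% DMSO vehicle). RNA isolated, qRT-PCR performed, concentration-response fitted both directions relative to DMSO.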

[7] = read-out: matrix metalloproteinase-10 (MMP10), MMP10 (gene 4319); experiment: LTEA_HepaRG_MMP10: Life Technologies and Expression Analysis (LTEA) Assay for matrix metalloproteinase-10 (MMP10) using HepaRG (AID 2283517)
Summary of the method: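 Differentiated HepaRG cells in serum-free induction medium exposed 48 h in duplicate to 8-point half-log series up to 100 uM in 0.5% DMSO. mRNA quantified by qRT-PCR, normalised to ACTB, GAPDH, POLR2A; bidirectional fit versus DMSO.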

MYC, MYC (gene 4609) = experiment: LTEA_HepaRG_MYC: Life Technologies and Expression Analysis (LTEA) Assay for MYC using HepaRG (AID 2283518)
Summary of the method: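 Differentiated human HepaRG cells, plated 48 h then switched to serum-free induction medium, were exposed in duplicate for 48 h to 8-point half-log series up to 100 uM in 0.5% DMSO. MYC mRNA measured by qRT-PCR, normalized to ACTB/GAPDH/POLR2A.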

[8] = read-out: matrix metalloproteinase-3 (MMP3), MMP3 (gene 4314); experiment: LTEA_HepaRG_MMP3: Life Technologies and Expression Analysis (LTEA) Assay for matrix metalloproteinase-3 (MMP3) using HepaRG (AID 2283519)
Summary of the method: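 HepaRG cells (~100,000/well) in serum-free induction medium were dosed in duplicate for 48 h with an 8-point half-log series from 100 uM, 0.5% DMSO. MMP3 mRNA was quantified by Fluidigm TaqMan qRT-PCR, normalized to three housekeeping genes.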

[9] = read-out: Paternally Expressed 10 (PEG10), PEG10 (gene 23089); experiment: LTEA_HepaRG_PEG10: Life Technologies and Expression Analysis (LTEA) Assay for Paternally Expressed 10 (PEG10) using HepaRG (AID 2283520)
Summary of the method: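 HepaRG, 48 h post-plating → serum-free induction medium → 48 h chemical exposure (duplicate, 8-pt, max 100 uM, half-log, 0.5% DMSO) → lysis in RLT → TaqMan qRT-PCR for PEG10, ACTB/GAPDH/POLR2A normalisation.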

[10] = read-out: Nuclear factor NF-kappa-B p105 subunit (Homo sapiens) (UniProt P19838); experiment: LTEA_HepaRG_NFKB1: Life Technologies and Expression Analysis (LTEA) Assay for Nuclear Factor Kappa B Subunit 1 (NFKB1) using HepaRG (AID 2283521)
Summary of the method: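 Differentiated human HepaRG cells in serum-free induction medium with 0.5% DMSO were exposed for 48 h to eight half-log concentrations, top 100 uM, in duplicate. NFKB1 mRNA measured by Fluidigm TaqMan qRT-PCR, normalised to ACTB, GAPDH and POLR2A; bidirectional fit versus DMSO.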

[11] = read-out: Protein phosphatase 2A (PPP2R4), PTPA (gene 5524); experiment: LTEA_HepaRG_PPP2R4: Life Technologies and Expression Analysis (LTEA) Assay for Protein phosphatase 2A (PPP2R4) using HepaRG (AID 2283522)
Summary of the method: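 Readout is PPP2R4 transcript level by microfluidic qRT-PCR after 48 h chemical treatment of human HepaRG liver cells. Concentrations spanned 100 uM downward in half-log steps; gain or loss of signal was fitted relative to DMSO.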

[12] = read-out: Phosphatase and tensin (PTEN), PTEN (gene 5728); experiment: LTEA_HepaRG_PTEN: Life Technologies and Expression Analysis (LTEA) Assay for Phosphatase and tensin (PTEN) using HepaRG (AID 2283523)
Summary of the method: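 HepaRG cells, 48 h after plating, exposed in duplicate for 48 h in serum-free induction medium to 8 half-log concentrations up to 100 uM (0.5% DMSO). PTEN mRNA by qRT-PCR, normalized to ACTB, GAPDH, POLR2A; bidirectional fit versus DMSO.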

[13] = read-out: solute carrier (SLC22A1), SLC22A1 (gene 6580); experiment: LTEA_HepaRG_SLC22A1: Life Technologies and Expression Analysis (LTEA) Assay for solute carrier (SLC22A1) using HepaRG (AID 2283524)
Summary of the method: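 Differentiated human HepaRG cells in serum-free induction medium, exposed 48 h in duplicate to 8-point half-log series from 100 µM top in 0.5% DMSO. SLC22A1 mRNA by TaqMan qRT-PCR normalized to ACTB, GAPDH, POLR2A; bidirectional fit versus DMSO.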

[14] = read-out: Pyruvate Dehydrogenase Kinase 4 (PDK4), PDK4 (gene 5166); experiment: LTEA_HepaRG_PDK4: Life Technologies and Expression Analysis (LTEA) Assay for Pyruvate Dehydrogenase Kinase 4 (PDK4) using HepaRG (AID 2283525)
Summary of the method: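 HepaRG cells plated 48 h, then switched to serum-free induction medium and exposed in duplicate for 48 h to 8 half-log concentrations from 100 uM in 0.5% DMSO. PDK4 mRNA measured by qRT-PCR, normalized to ACTB, GAPDH and POLR2A; bidirectional fit versus DMSO.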

[15] = read-out: NAD(P)H dehydrogenase [quinone] 1 (NQO1), NQO1 (gene 1728); experiment: LTEA_HepaRG_NQO1: Life Technologies and Expression Analysis (LTEA) Assay for NAD(P)H dehydrogenase [quinone] 1 (NQO1) using HepaRG (AID 2283526)
Summary of the method: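 HepaRG, 48 h post-plating → serum-free induction medium → test chemical 48 h (duplicate, 100 uM top, half-log x8, 0.5% DMSO) → RNA isolation → qRT-PCR, ACTB/GAPDH/POLR2A normalization; bidirectional curve fit vs DMSO baseline.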

[16] = read-out: Nuclear factor erythroid 2-related factor 2 (Homo sapiens) (UniProt Q16236); experiment: LTEA_HepaRG_NFE2L2: Life Technologies and Expression Analysis (LTEA) Assay for Nuclear factor erythroid 2-related factor 2 (NFE2L2) Transcription Factor using HepaRG (AID 2283527)
Summary of the method: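 Differentiated human HepaRG cells, serum-free induction medium, exposed 48 h in duplicate to eight half-log concentrations up to 100 uM in 0.5% DMSO. NFE2L2 mRNA by Fluidigm TaqMan qRT-PCR, normalised to ACTB, GAPDH, POLR2A; bidirectional change versus DMSO.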

[17] = read-out: succinate dehydrogenase complex iron sulfur subunit B (SDHB), SDHB (gene 6390); experiment: LTEA_HepaRG_SDHB: Life Technologies and Expression Analysis (LTEA) Assay for succinate dehydrogenase complex iron sulfur subunit B (SDHB) using HepaRG (AID 2283528)
Summary of the method: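 HepaRG cells (~100,000/well, plated 48 h) exposed in duplicate for 48 h in serum-free induction medium to 8-point half-log series from 100 uM in 0.5% DMSO; mRNA by qRT-PCR normalised to ACTB, GAPDH, POLR2A; bidirectional fit versus DMSO.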

[18] = read-out: Signal transducer and activator of transcription 3 (Homo sapiens) (UniProt P40763); experiment: LTEA_HepaRG_STAT3: Life Technologies and Expression Analysis (LTEA) Assay for Signal transducer and activator of transcription (STAT3) using HepaRG (AID 2283529)
Summary of the method: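 Differentiated HepaRG cells, serum-free induction medium, dosed 48 h in duplicate, 8 half-log concentrations from 100 uM in 0.5% DMSO. STAT3 mRNA by qRT-PCR, normalised to ACTB, GAPDH, POLR2A; bidirectional fit versus DMSO.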

[19] = read-out: solute carrier (SLCO1B1), SLCO1B1 (gene 10599); experiment: LTEA_HepaRG_SLCO1B1: Life Technologies and Expression Analysis (LTEA) Assay for solute carrier (SLCO1B1) using HepaRG (AID 2283530)
Summary of the method: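 Differentiated human HepaRG cells, plated 48 h, switched to serum-free induction medium and exposed in duplicate for 48 h to 8 half-log concentrations (top 100 uM) in 0.5% DMSO. SLCO1B1 mRNA by TaqMan qRT-PCR, normalized to ACTB/GAPDH/POLR2A.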

Measured: AC50

Sequence of Nuclear factor erythroid 2-related factor 2 (Homo sapiens) (Q16236 whole entry, looked up): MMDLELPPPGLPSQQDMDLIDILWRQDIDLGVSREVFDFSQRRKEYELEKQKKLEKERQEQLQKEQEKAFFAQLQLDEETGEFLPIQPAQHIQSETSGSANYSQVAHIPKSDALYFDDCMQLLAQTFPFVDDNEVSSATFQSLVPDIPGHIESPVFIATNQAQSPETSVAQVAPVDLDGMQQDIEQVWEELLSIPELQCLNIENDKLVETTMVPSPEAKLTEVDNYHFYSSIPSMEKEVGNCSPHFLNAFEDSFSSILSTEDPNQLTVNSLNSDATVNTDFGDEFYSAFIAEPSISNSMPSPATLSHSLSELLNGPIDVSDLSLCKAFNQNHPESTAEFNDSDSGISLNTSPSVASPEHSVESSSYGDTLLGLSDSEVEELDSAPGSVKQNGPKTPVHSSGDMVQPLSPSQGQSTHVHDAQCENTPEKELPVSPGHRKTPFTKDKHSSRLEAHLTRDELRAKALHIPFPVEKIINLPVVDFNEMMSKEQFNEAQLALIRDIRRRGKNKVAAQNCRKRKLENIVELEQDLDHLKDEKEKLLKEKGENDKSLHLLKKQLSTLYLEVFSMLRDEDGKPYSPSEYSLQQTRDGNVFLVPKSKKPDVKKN
Sequence of Nuclear factor NF-kappa-B p105 subunit (Homo sapiens) (P19838 whole entry, looked up): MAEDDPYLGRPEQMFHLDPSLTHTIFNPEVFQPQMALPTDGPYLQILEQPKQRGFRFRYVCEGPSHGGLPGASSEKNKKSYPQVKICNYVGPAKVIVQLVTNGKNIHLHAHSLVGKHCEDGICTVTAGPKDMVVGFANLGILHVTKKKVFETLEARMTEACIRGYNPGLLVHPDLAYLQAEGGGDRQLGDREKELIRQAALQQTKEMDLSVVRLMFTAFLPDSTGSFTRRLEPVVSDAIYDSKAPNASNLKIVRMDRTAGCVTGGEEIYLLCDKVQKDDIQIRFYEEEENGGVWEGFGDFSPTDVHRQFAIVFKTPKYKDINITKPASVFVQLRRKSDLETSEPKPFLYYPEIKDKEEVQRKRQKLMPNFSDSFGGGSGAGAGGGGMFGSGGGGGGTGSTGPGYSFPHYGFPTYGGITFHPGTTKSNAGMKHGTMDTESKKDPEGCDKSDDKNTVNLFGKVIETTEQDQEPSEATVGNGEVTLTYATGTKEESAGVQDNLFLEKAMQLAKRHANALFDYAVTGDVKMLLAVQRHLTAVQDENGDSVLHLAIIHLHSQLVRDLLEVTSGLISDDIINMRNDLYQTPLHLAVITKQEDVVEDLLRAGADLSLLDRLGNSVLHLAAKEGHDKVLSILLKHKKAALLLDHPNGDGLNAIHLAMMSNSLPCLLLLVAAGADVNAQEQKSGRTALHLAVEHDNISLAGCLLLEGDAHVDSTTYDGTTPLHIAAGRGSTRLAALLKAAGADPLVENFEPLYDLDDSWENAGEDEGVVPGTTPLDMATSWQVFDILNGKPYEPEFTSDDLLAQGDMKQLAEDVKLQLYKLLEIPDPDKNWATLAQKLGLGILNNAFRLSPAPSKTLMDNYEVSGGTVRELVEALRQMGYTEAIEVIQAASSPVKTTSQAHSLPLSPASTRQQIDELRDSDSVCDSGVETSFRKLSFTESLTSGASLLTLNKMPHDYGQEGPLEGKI
Sequence of Signal transducer and activator of transcription 3 (Homo sapiens) (P40763 whole entry, looked up): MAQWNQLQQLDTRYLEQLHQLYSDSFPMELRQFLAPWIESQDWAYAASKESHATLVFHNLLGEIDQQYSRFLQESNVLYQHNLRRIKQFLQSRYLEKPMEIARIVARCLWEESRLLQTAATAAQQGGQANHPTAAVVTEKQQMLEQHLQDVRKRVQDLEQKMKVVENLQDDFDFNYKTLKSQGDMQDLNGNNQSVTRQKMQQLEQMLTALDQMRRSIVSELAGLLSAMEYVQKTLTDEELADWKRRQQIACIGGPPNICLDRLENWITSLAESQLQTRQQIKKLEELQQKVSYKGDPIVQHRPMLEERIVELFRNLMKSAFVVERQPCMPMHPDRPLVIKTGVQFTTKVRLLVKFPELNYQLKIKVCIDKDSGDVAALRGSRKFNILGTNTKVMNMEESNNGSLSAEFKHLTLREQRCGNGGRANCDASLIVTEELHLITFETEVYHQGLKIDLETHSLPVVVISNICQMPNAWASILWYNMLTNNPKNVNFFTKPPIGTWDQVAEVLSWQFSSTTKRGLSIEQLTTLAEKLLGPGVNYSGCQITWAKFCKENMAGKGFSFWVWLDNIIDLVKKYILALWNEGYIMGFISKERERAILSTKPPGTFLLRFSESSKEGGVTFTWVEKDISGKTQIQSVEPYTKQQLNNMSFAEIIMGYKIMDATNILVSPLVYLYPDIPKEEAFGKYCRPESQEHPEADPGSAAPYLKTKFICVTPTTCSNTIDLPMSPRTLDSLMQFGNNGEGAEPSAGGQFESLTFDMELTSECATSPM

COc1cc(-c2nc(NC(=O)c3cc4cc(C)cc(C)c4n3CC(=O)O)sc2CCC2CCCCC2)c(OC)cc1Cl
inactive: [1] | [8] | [16]
active: [2] 11.4 µM | [3] 10.7 µM | [4] 6.41 µM | [5] 10.5 µM | [6] 6.1 µM | [7] 3.51 µM | MYC, MYC (gene 4609) 19.8 µM | [9] 11.9 µM | [10] 19.4 µM | [11] 8.71 µM | [12] 16.8 µM | [13] 7.07 µM | [14] 24.4 µM | [15] 3.35 µM | [17] 13.4 µM | [18] 19.3 µM | [19] 6.78 µM

CCCCCCCC=O
active: [2] 1.32 µM
inactive: [1] | [3] | [4] | [5] | [6] | [7] | MYC, MYC (gene 4609) | [8] | [9] | [10] | [11] | [12] | [13] | [14] | [15] | [16] | [17] | [18] | [19]

Cc1oc(-c2ccccc2)nc1CCOc1cccc2c1ccn2CCC(=O)O
active: [2] 88.5 µM | [4] 79.2 µM | [5] 0.0309 µM | [6] 90.1 µM | [7] 82.1 µM | MYC, MYC (gene 4609) 81.9 µM | [13] 79.6 µM | [14] 1.1 µM | [16] 74.8 µM | [19] 82.4 µM
inactive: [1] | [3] | [8] | [9] | [10] | [11] | [12] | [15] | [17] | [18]
